From PubChem BioAssay (Tox21)
Results filed as inconclusive are left out. Activity calls are given as the source filed them. Unless noted, calls come from the whole dose curve.

Key:
[1] = qHTS assay to identify small molecule antagonists of the sonic hedgehog signaling (Shh) pathway (AID 1259369); note: nearly all actives have a fitted effect of over 45% in size; note: potency is the fitted concentration of half-maximal effect
Procedure, shortened: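 NIH/3T3-derived 3T3Gli1-Luc cells with stably integrated Gli1-Luc reporter were preincubated 4hr at 37 C, then given compounds in DMSO plus Shh conditioned medium and incubated 24hr. Firefly luciferase luminescence read after 30min reagent at room temperature.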

[2] = biological target: Estrogen receptor beta (Homo sapiens) (UniProt Q92731); experiment: qHTS assay to identify small molecule agonists of the estrogen receptor beta (ER-beta) signaling pathway (AID 1259377; active = well fitted activation curve with a large enough effect in the signal ratio in the repeat runs, not every such curve was filed as active; the % refers to the signal ratio)
Sequence of Estrogen receptor beta (Homo sapiens) (Q92731 whole entry, looked up): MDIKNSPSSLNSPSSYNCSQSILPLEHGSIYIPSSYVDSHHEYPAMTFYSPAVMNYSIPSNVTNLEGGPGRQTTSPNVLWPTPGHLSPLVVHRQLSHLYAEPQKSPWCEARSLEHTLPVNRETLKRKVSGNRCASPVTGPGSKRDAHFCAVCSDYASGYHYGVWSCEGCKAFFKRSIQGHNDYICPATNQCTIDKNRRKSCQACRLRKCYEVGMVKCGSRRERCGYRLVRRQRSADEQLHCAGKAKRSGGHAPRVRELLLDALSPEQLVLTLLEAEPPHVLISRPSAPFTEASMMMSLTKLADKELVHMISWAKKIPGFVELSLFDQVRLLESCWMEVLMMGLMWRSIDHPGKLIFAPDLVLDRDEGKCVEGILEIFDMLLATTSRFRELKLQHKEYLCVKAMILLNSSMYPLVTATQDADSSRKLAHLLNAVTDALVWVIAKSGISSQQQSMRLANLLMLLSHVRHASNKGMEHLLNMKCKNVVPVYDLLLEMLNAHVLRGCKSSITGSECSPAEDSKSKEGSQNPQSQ
Procedure, shortened: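 qHTS in ER-beta-UAS-bla HEK293T cells: 6 hr settling, then 16 hr compound at 37C, then LiveBLAzer substrate 2 h at RT before fluorescence reading.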

[3] = qHTS assay to identify small molecule agonists of the androgen receptor (AR) signaling pathway in the presence of an antagonist - cell viability counter screen (AID 1259379; active = well fitted curve in the direction sought with a large enough effect in the repeat runs; an effect the other way counts as inactive or inconclusive; note: nearly all actives have a fitted effect of over 25% in size; note: potency is the fitted concentration of half-maximal effect; for activity change, negative = cytotoxicity: series mostly up to about 92 µM)
Procedure, shortened: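 MDA-kb2 human breast carcinoma cells (stable MMTV-luciferase, AR/GR responsive) were seeded 3,000 cells/well, pre-incubated 5 hr at 37C without CO2, then given 3.0uM nilutamide and compounds at 15 concentrations for 16 hr. Viability was read by CellTiter-Fluor fluorescence.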

[4] = qHTS assay to identify small molecule agonists of the estrogen receptor beta (ER-beta) signaling pathway - cell viability counter screen (AID 1259380; active = well fitted curve in the direction sought with a large enough effect in the repeat runs; an effect the other way counts as inactive or inconclusive; note: nearly all actives have a fitted effect of over 30% in size)
Procedure, shortened: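 ER-beta-UAS-bla HEK293T cells in medium with 2% charcoal-stripped FBS were preincubated 6 hr at 37C, dosed with compound in DMSO for 16 hr, then after the bla read, CellTiter-Glo was added for 30 min at room temperature; luminescence recorded.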

[5] = qHTS assay to identify small molecule antagonists of the estrogen receptor beta (ER-beta) signaling pathway - cell viability counter screen (AID 1259382; active = well fitted curve in the direction sought with a large enough effect in the repeat runs; an effect the other way counts as inactive or inconclusive;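 note: HEK293T cells carrying ER-beta-UAS-bla reporter stimulated with estradiol; series mostly up to about 92 µM; nearly all actives have a fitted effect of over 55% in size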)
Procedure, shortened: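 ER-beta-UAS-bla HEK293T cells (2,000/well, 2% charcoal-stripped FBS) were pre-incubated 6 hr at 37C, then given compound plus 1nM final 17-beta-estradiol for 16 hr. Viability was read in the same wells by CellTiter-Glo luminescence after 30 min at room temperature.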

[6] = biological target: Estrogen receptor (Homo sapiens) (UniProt P03372); experiment: qHTS assay to identify small molecule agonists of the estrogen receptor alpha (ER-alpha) signaling pathway in the presence of an antagonist (AID 1259383); note: top concentration of the series differs between compounds; nearly all actives have a fitted effect of over 15% in size
Sequence of Estrogen receptor (Homo sapiens) (P03372 whole entry, looked up): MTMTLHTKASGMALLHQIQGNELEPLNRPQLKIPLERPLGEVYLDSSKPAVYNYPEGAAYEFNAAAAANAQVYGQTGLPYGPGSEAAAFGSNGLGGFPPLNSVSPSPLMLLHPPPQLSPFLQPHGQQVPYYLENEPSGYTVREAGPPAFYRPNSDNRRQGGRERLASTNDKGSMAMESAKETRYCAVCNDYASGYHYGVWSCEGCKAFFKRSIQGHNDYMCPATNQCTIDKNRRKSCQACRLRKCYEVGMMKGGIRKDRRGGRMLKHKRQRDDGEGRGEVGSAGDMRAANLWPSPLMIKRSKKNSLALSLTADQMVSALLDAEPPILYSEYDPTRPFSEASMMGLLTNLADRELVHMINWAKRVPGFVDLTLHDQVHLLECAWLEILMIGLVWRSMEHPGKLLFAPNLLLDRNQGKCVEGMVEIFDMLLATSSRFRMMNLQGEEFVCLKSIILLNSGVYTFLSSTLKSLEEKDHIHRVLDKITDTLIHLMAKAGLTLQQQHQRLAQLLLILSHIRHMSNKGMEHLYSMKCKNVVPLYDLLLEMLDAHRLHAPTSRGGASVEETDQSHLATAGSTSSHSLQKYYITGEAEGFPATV
Procedure, shortened: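 VM7Luc4E2 cells (endogenous full-length ER-alpha, 4×ERE-luciferase) were precultured 5 days in phenol red-free medium with 10% charcoal-stripped FBS, given 10.0nM ICI-182,780 (final), then treated with compounds at 15 concentrations for 22hr at 37C; luminescence read with ONE-Glo.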

[7] = qHTS assay to identify small molecule agonists or antagonists of the thyroid stimulating hormone receptor (TSHR) signaling pathway - wild type cell line counter screen (AID 1259384)
Procedure, shortened: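 Counter screen in untransfected Hek293: compounds (15-point titration, triplicate) plus phosphodiesterase inhibitor Ro20-1724 added after 18 h plating; 30 min RT. Intracellular cAMP via competitive d2/cryptate immunoassay, 1 h incubation.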

[8] = biological target: Thyrotropin receptor (Homo sapiens) (UniProt P16473); experiment: qHTS assay to identify small molecule antagonists of the thyroid stimulating hormone receptor (TSHR) signaling pathway (AID 1259385); note: nearly all actives have a fitted effect of over 20% in size
Sequence of Thyrotropin receptor (Homo sapiens) (P16473 whole entry, looked up): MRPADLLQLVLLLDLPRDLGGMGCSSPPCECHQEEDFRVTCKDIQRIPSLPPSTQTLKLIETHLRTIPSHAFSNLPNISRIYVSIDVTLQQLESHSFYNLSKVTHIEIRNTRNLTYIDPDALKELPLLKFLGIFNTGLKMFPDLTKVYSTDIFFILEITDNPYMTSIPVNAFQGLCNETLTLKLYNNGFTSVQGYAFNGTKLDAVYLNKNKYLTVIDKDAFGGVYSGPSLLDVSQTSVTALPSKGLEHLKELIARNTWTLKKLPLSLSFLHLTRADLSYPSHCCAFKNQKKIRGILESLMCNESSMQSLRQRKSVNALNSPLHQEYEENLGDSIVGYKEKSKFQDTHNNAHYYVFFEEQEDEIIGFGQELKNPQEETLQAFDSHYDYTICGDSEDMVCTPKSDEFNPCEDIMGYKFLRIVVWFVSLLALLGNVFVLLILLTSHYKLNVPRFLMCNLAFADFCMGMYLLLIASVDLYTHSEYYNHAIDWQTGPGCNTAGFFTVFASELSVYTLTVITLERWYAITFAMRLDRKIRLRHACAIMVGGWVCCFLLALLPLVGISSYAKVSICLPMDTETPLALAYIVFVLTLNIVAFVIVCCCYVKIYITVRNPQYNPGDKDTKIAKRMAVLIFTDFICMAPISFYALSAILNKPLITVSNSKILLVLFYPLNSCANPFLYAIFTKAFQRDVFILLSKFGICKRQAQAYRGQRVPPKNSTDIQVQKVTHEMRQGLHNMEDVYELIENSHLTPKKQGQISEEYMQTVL
Procedure, shortened: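 Antagonist mode: compound-treated TSHR-expressing HEK293 cells were stimulated with 1.5 ng/mL TSH (final) in presence of Ro20-1724 for 30 min at RT. HTRF cAMP detection after 1 h; each compound tested at 15 concentrations, triplicate.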

[9] = biological target: Androgen receptor (Homo sapiens) (UniProt P10275); experiment: qHTS assay to identify small molecule agonists of the androgen receptor (AR) signaling pathway in the presence of an antagonist (AID 1259381); note: nearly all actives have a fitted effect of over 15% in size; note: potency is the fitted concentration of half-maximal effect
Sequence of Androgen receptor (Homo sapiens) (P10275 whole entry, looked up): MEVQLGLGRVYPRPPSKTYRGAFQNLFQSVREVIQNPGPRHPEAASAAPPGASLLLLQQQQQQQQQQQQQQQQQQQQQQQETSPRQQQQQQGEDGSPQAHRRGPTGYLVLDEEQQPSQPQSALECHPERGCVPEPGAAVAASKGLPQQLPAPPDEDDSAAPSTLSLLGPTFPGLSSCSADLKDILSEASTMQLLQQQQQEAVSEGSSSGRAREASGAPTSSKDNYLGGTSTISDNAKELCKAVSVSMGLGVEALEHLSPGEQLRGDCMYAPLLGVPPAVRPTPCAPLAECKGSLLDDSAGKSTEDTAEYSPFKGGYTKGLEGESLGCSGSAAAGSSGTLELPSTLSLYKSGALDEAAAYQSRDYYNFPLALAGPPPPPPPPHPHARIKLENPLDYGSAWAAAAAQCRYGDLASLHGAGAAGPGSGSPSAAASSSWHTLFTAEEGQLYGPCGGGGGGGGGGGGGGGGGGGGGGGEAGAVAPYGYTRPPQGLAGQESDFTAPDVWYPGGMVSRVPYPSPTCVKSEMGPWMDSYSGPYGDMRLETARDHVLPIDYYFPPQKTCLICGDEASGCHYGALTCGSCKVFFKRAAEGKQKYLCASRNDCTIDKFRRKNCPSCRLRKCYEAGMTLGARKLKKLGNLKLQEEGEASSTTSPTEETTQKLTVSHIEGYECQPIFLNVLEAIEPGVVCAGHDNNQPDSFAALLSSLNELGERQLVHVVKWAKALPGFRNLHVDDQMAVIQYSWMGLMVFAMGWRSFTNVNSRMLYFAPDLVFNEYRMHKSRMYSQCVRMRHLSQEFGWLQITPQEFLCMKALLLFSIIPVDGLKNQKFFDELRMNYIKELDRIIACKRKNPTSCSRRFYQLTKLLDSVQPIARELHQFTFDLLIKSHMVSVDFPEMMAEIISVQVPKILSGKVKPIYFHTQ
Procedure, shortened: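 MDA-kb2 human breast carcinoma cells carrying an MMTV-luciferase reporter (AR- and GR-responsive) were treated with compounds at 15 concentrations plus 3.0uM final nilutamide for 16hr at 37C without CO2; luminescence was read after ONE-Glo addition.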
% is set by controls: 0 for no effect and ±100 for the full control effect.

CN1C(=O)CC(C)(c2ccccc2)C1=O (stereo not given)
inactive: Potency [1] | Potency [2] | Potency [3] | Potency [4] | Potency [5] | Potency [6] | outcome [7] | Potency [8]

CC(C)c1nnc2ccc(-c3ocnc3-c3cc(F)ccc3F)cn12
active: Potency [1] 1090 nM
inactive: Potency [2] | Potency [3] | Potency [5] | outcome [7] | Potency [8]

CO/N=C1\CN(c2nc3c(cc2F)c(=O)c(C(=O)O)cn3C2CC2)CC1CN (stereo not given)
inactive: Potency [1] | Potency [2] | Potency [3] | Potency [5] | Potency [6] | outcome [7] | Potency [8]

C=CC(=C)CCCC(C)(C)OC(C)=O
inactive: Potency [1] | Potency [2] | Potency [3] | Potency [9] | Potency [5] | outcome [7] | Potency [8]

C=CC(=O)NCOCC(C)C
inactive: Potency [1] | Potency [2] | Potency [3] | Potency [4] | Potency [5] | outcome [7] | Potency [8]

CCOC(=O)c1ccccc1C
inactive: Potency [1] | Potency [2] | Potency [3] | Potency [5] | Potency [6] | outcome [7] | Potency [8]

CC(CCc1ccc2c(c1)OCO2)NN (stereo not given)
inactive: Potency [1] | Potency [2] | Potency [3] | Potency [5] | Potency [6] | outcome [7] | Potency [8]

CN(C)C(=O)Nc1ccc(Oc2ccc(Cl)cc2)cc1
active: Potency [3] 54500 nM
inactive: Potency [1] | Potency [2] | Potency [4] | Potency [5] | outcome [7] | Potency [8]

c1cnc2c(n1)CCCC2
inactive: Potency [1] | Potency [2] | Potency [3] | Potency [9] | Potency [5] | outcome [7] | Potency [8]

CO[C@@]12[C@H](COC(N)=O)C3=C(C(=O)C(C)=C(N)C3=O)N1C[C@@H]1N[C@@H]12
inactive: Potency [2] | Potency [3] | Potency [5]
active: Potency [1] 298 nM

CCOc1cc(N)c(Cl)cc1C(=O)NCC1CN(Cc2ccc(F)cc2)CCO1 (stereo not given)
inactive: Potency [1] | Potency [2] | Potency [3] | Potency [5] | outcome [7] | Potency [8]

C=CCCCCCCCCCCCCCCCC
inactive: activity change, negative = inhibition [1] 12.7% [at 8.39 µM] | activation [2] -1.08% [at 8.39 µM] | activity change, negative = cytotoxicity [3] 0.762% [at 8.39 µM] | activity change, negative = cytotoxicity [4] 5.49% [at 8.39 µM] | activity change, negative = cytotoxicity [5] -0.694% [at 8.39 µM] | activation [6] -0.131% [at 8.39 µM] | cAMP activity change [7] -0.74% [at 8.39 µM] | activity change, negative = inhibition [8] -0.238% [at 8.39 µM]

Cc1ccc(Nc2nccc(N(C)c3ccc4c(C)n(C)nc4c3)n2)cc1S(N)(=O)=O
inactive: Potency [2] | Potency [3] | Potency [9] | Potency [5] | Potency [6]
active: Potency [1] 1880 nM

O=C(O)c1cccc(O)c1
inactive: Potency [1] | Potency [2] | Potency [3] | Potency [4] | Potency [5] | Potency [6] | outcome [7] | Potency [8]

CN1CCCN=C1/C=C/c1cccs1
inactive: Potency [1] | Potency [2] | Potency [3] | Potency [5] | outcome [7] | Potency [8]

CC(=O)OCC(=O)[C@H]1CC[C@H]2[C@@H]3CCC4=CC(=O)CC[C@]4(C)[C@H]3CC[C@]12C
inactive: Potency [2] | Potency [3] | Potency [5] | Potency [6] | outcome [7]
active: Potency [1] 11900 nM | Potency [9] 3760 nM

ON(Cc1ccccc1)Cc1ccccc1
inactive: Potency [1] | Potency [3] | Potency [4] | Potency [9] | Potency [5] | outcome [7] | Potency [8]
